Results filed as inconclusive are left out. Activity calls are given as the source filed them. Calls follow the shape of the dose curve; as a rule, active = well fitted inhibition curve with a large enough effect; inconclusive = small, poorly fitted or top-dose-only effect; inactive = no such curve, though single readings can be large or run the other way.
assay: Acumen qHTS Assay for Inhibitors of the mTORC1 Signaling Pathway in MEF (Tsc2-/-, p53-/-) Cells: Hit Validation; conditions: Acumen imaging; activity change, negative = inhibition: at 37.3 µM (top of the series);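 also: phospho-rpS6 Ser235/236 immunofluorescence normalized to propidium iodide cell count; nearly all actives have a fitted effect of over 65% in size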;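 as to activity change, negative = inhibition: cells exposed to compound for 24 hours; plate controls were DMSO for no effect and 7.5 nM rapamycin control for full effect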
Potency is read from the fitted curve at half-maximal effect.

| Structure (SMILES) | activity change, negative = inhibition [%] | Potency |
| --- | --- | --- |
| Cc1ccc(C)c(NC(=O)Nc2cc3c(cc2N2CCCCC2)n(C)c(=O)n3C)c1 | 3.56 | – |
| Cc1noc(/C=C/N(C)C)c1S(=O)(=O)N1CCCC(C(=O)Nc2ccc(F)cc2F)C1 (stereo not drawn) | – | 1.85 µM (active) |
| COc1ccc2nc(NC(=O)c3nc(S(=O)(=O)Cc4ccccc4)ncc3Cl)sc2c1 | – | 5.85 µM (active) |
| COc1ccc(NC(=O)CSc2nc3ccccc3n2Cc2cccc(OC)c2)cc1 | -5.71 | – |
| O=C(CS(=O)(=O)c1cccc2nsnc12)NCc1ccc(Cl)cc1 | 10.4 | – |
| CC(=O)Nc1cccc(NC(=O)C(=O)NCCc2sc(-c3ccccc3)nc2C)c1 | – | 0.329 µM (active) |
| Cc1ccc(NC(=O)c2nc(S(=O)(=O)Cc3ccc(F)cc3)ncc2Cl)cc1C | – | 11.7 µM (active) |
| CC(=O)C1=C(c2ccc(Cl)c(Cl)c2)N(C(C)=O)n2cnnc2S1 | – | 5.21 µM (active) |
| CC(C)(C)C(=O)Nc1ccc(-c2nc3ccc(NC(=O)C(C)(C)C)cc3[nH]2)cc1 | -3.72 | – |
| O=C(Cn1cc(SCc2ccccc2)c2ccccc21)N1CCCCCC1 | 15.1 | – |
| COC(=O)c1ccccc1NC(=O)CSc1n[nH]c(CC(C)C)n1 | 5.05 | – |
| O=C(Nc1ccc(Cl)cc1)c1cc(S(=O)(=O)N2CCCc3ccccc32)ccc1F | -18.3 | – |
| CC(=O)Nc1ccc2nc(-c3cc(C)ccc3C)[nH]c2c1 | -21.9 | – |
| COc1cc(-c2ccno2)ccc1S(=O)(=O)N1CCN(c2cc(C)ccc2C)CC1 | -45.4 | – |
| CCOC(=O)c1ccc(-c2ccc(/C=C(\C#N)c3nc4ccc(C)cc4[nH]3)o2)cc1 | – | 4.14 µM (active) |
| CCCCOC(=O)c1ccc(NC(=O)c2ccc3c(c2)CCN3S(=O)(=O)c2ccccc2)cc1 | -14.2 | – |
| Cc1ccc(-c2nnc(Nc3cccc(Cl)c3)c3ccccc23)cc1S(=O)(=O)N1CCN(C)CC1 | -42.6 | – |
| COc1ccc(CCNC(=O)CCCn2nc(C)c3sc4ccccc4c3c2=O)cc1OC | -12 | – |
| COc1ccc(CNC(=O)Cn2c(SCC(=O)Nc3ccc(C)c(C)c3)nc3ccccc32)cc1 | -79.6 | – |

| Structure (SMILES) | activity change, negative = inhibition [%] | Potency |
| --- | --- | --- |
| COc1ccc2c(c1)CCc1c(C(=O)Nc3c(C)nn(Cc4ccc(Cl)cc4)c3C)noc1-2 | -75.9 | – |
| Cc1ccccc1OCCn1c(=N)n(C(C)C)c2ccccc21 | – | 8.26 µM (active) |
| O=C(NCc1ccccc1)c1ccc2c(c1)N(Cc1ccccc1F)C(=O)c1ccccc1S2=O (stereo not drawn) | -33 | – |
| Fc1ccc(Nc2nc3nonc3nc2Nc2cccc(C(F)(F)F)c2)cc1 | – | 1.85 µM (active) |
| Cc1oc(-c2ccccc2F)nc1Cn1c(SCc2cccc(Cl)c2)nc2ccncc21 | -12.7 | – |
| Cc1ccc(C(=O)CC2(O)C(=O)N(Cc3ccccc3F)c3ccccc32)cc1 (stereo not drawn) | -11.8 | – |
| CC(C)S(=O)(=O)c1oc(-c2cccs2)nc1S(=O)(=O)c1ccc(F)cc1 | – | 0.736 µM (active) |
| O=C(Nc1cccc(C(F)(F)F)c1)c1cnn(-c2cccc(F)c2)c1C1CCNCC1 | -13.8 | – |
| CCn1c2ccccc2c2cc(CN3CCN(Cc4ccc(Cl)cc4)CC3)ccc21 | – | 14.7 µM (active) |
| Cc1ccc(C)c(S(=O)(=O)NCC(c2ccco2)S(=O)(=O)c2ccc(F)cc2)c1 (stereo not drawn) | -16.2 | – |
| CCOc1ccccc1NC(=O)CN1C(=O)C(=O)c2ccccc21 | – | 18.5 µM (active) |
| O=S(=O)(NCC(c1ccco1)N1CCN(c2ccc(F)cc2)CC1)c1ccccc1 (stereo not drawn) | 12.9 | – |
| Brc1ccc(Nc2c3c(nc4nncn24)CCC3)cc1 | 7.81 | – |
| O=C(CCCn1c(=O)c2ccccc2n(Cc2cccc(Cl)c2)c1=O)NCCc1ccc(Cl)cc1 | -4.01 | – |
| CCCC1=Nc2cc(C(=O)NCc3ccccc3)ccc2Sc2ccccc21 | – | 4.14 µM (active) |
| CCS(=O)(=O)c1ncc(Cl)c(C(=O)Nc2ccccc2)n1 | – | 1.31 µM (active) |
| CCN(CC)S(=O)(=O)c1ccc(NC(=O)CCc2c(C)nc3cc(-c4ccc(Cl)cc4)nn3c2C)cc1 | -101 | – |
| Cc1c(C(=O)OC2CCC(C)CC2)[nH]c2c1C(=O)CC(c1ccccc1Cl)C2 (stereo not drawn) | -43.7 | – |
| Cc1ccc(-n2ncc(C(=O)NCCCN3CCc4ccccc4C3)c2C2CCN(C(=O)OC(C)(C)C)CC2)c(C)c1 | -11.4 | – |

From PubChem BioAssay AID651784 (National Center for Advancing Translational Sciences (NCATS), 2012)
